The list is not random: actives were taken first. Their share in the collection is about 4.1%.
Mdm2 MdmX PPI – disrupts the human Mdm2-MdmX interaction. inhibition, % at 8 µM. hit rate 3% among 330,000. SaOS-2 split-luciferase Mdm2/MdmX complementation, luminescence. AID 485346. O15151+Q00987;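 active = inhibition of at least 50% at 8 µM in the primary screen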
CSC inhib – cancer stem cell inhibition; inhibition, % at 7.5 µM; hit rate 1.1% among 300,000; cancer stem cell-like cells viability, luminescence; in the data active = inhibition above about 75%; tested in HMLE shEcad cells
Beta apoptosis – blocks beta cell apoptosis; INS-1E cytokine-induced death, ATP luminescence, 48 h; percent of positive-control rescue, neutral wells zero; protection from apoptosis, % (no concentration beside the values); hit rate 0.8% among 300,000; AID 435005;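 active = Every replicate reaches about 75%, or at least half do and their mean reaches it too, limit read from the data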;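 also: 0% = cytokine-treated negative control wells and 100% = positive control rescue; higher means more ATP so stronger rescue from cytokine killing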
aSyn UTR inh – MLPCN primary screen, SNCA 5' untranslated region; alpha-synuclein 5'UTR reporter, inhibitor activity; inhibition, % (tested at 7.5 µM); hit rate 0.82% among 300,000; AID 1813; in the data active = inhibition above about 60%;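 also: H4 neuroglioblastoma cells stably carrying SNCA 5'UTR luciferase fusion; 0% = DMSO wells and 100% = positive control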
A1 inh – inhibitors of the anti-apoptotic protein A1, read as caspase activation; caspase activation, % (no concentration beside the values); MEF A1-2A-BIM cells, Caspase-Glo 3/7 luminescence, 3 h; percent of clofoctol response, vehicle zero; hit rate 0.066% among 330,000;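 active = over half of replicate activation scores above 10%, or exactly half above 10 with the replicate mean above 10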
* marks the source's active call; other numbers are inactive results; x = no result shown; ! = a repeat was not active.

SMILES	Mdm2 MdmX PPI	CSC inhib	Beta apoptosis	aSyn UTR inh	A1 inh
Fc1ccc(C(c2ccc(F)cc2)N2CCN(C/C=C/c3ccccc3)CC2)cc1	33.5	98.7*	15.4	-6.9	1.7
Cc1ccc(Nc2nc(N)c([N+](=O)[O-])c(N3CCC(C)CC3)n2)cc1C	-2.0	85.5*	2.6	25.9	-0.2
CC(C)(C)OC(=O)C[C@H]1C/C=C\C[C@@H](CC(=O)NCCO)C(=O)N[C@H](Cc2ccccc2)COC1=O	7.5	x	x	x	x
COc1ccc(N(C(=O)CCl)C(C(=O)NCCc2ccccc2)c2cccs2)cc1Cl (stereo not drawn)	x	109.0*	98.5*	16.2	3.5
Cc1cc(C)n(Cc2ccc(NC(=O)c3ccc(COc4ccccc4Br)cc3)cc2)n1	36.2	125.3*	78.3*	4.3	-0.1
CC(C(=O)NC(=O)NC1CCCCC1)N1CCN(c2ccc(O)cc2)CC1 (stereo not drawn)	8.8	x	-1.6	x	-1.3
CN(C)CCCN(C(=O)COc1ccccc1)c1nc2cc3c(cc2s1)OCCO3	22.6	-3.6	-3.3	4.0	0.0
CNc1nc(N)c([N+](=O)[O-])c(Nc2cccc(F)c2)n1	36.7	11.9	94.2*	14.4	0.5
O=C(COC(=O)CCN1C(=O)/C(=C\C=C\c2ccccc2)SC1=S)Nc1ccc(Br)cc1	26.5	28.2	-2.3	64.8*	-3.8
O=C1NN(c2cccc(Br)c2)C(=O)/C1=C\c1ccc(O)cc1	4.7	108.2*	-11.0	14.1	0.2
CC1(C)CC2CC(C)(CN2C(=O)c2cc(-c3ccc(O)cc3)on2)C1 (stereo not drawn)	18.4	86.5*	5.0	4.2	-0.6
COc1ccc(S(=O)(=O)N2CCOCC2)cc1NC(=O)CN1C(=O)NC2(CCCCC2C)C1=O (stereo not drawn)	-39.5	x	2.8	x	-0.5
CCC1C(=O)N=C(SCC(=O)Nc2ccc(C)cc2)N(c2ccccc2)C1=O (stereo not drawn)	20.7	x	-11.0	-13.1	-0.4
CCC(C)Sc1cccc(-c2nc3cc(C)ccn3c2NCc2ccccc2)c1 (stereo not drawn)	-23.0	122.6*	-4.0	-25.8	-0.1
O=[N+]([O-])c1cnccc1Nc1cccc(F)c1	-4.2	11.5	-5.5	-31.8	-0.4
COc1cc(CC(=O)N2CCN(C(=O)C3CCCO3)CC2)cc(OC)c1OC (stereo not drawn)	1.4	6.5	-5.7	x	1.3
Cn1c(-c2ccccc2)cnc1SCC(=O)N1CCCc2ccccc21	17.8	7.0	-4.0	13.4	-0.3
COc1ccc(NS(=O)(=O)c2cccc(C(=O)O)c2)cc1S(=O)(=O)N1CCCCC1	15.4	-18.9	-1.0	x	0.8
C[C@@H]1CCCCCCCCC(=O)OCCN1C(=O)OC(C)(C)C	4.0	-8.8	-6.0	x	0.0
CCOC(=O)C1=C(C)N=C2SCCC(=O)N2C1c1ccc(C(=O)OC)cc1 (stereo not drawn)	5.4	10.3	-7.9	-2.0	1.0
C=CCc1cccc(/C=N/NC(=O)C[n+]2ccccc2)c1O	6.7	72.7	53.7	5.7	-1.5
Cc1cc[n+](C2=C([O-])c3ccccc3C(=O)/C2=N\S(=O)(=O)c2cccs2)cc1C	36.7	-11.6	-6.3	73.8*	-1.6
COc1cc(/C=c2\sc3n(c2=O)C(c2ccccc2)C(c2ccccc2)=NN=3)ccc1O (stereo not drawn)	47.2	103.3*	13.8	x	0.9
CC(C)(c1ccccc1)c1ccc(OCCCN2CCNCC2)cc1	46.7	79.9*	9.3	-42.4	2.0
CC1=Nc2cc(C(=O)NCCCOC(C)C)ccc2Sc2ccccc21	49.3	49.4	-3.5	-28.6	0.9
SMILES	Mdm2 MdmX PPI	CSC inhib	Beta apoptosis	aSyn UTR inh	A1 inh
COc1ccc2cc3[n+](cc2c1OC)CCc1cc2c(cc1-3)OCO2	37.8	-4.4	79.4*!	-12.2	0.5
Cc1ccc(NC(=O)COC(=O)CC2SC(N3CCCC3)=NC2=O)cc1 (stereo not drawn)	-4.3	x	-3.6	x	1.0
CCn1c(=O)c(C(=O)NCCc2ccccc2)c(O)c2ccccc21	27.8	94.9*	-1.8	21.2	-0.2
COc1cc(NS(=O)(=O)c2ccc(NC(=O)/C=C/C(=O)O)cc2)nc(OC)n1	9.3	0.4	x	-19.9	1.2
CCc1ccc(-c2cc(C(=O)N3N=C(C(F)F)CC3(O)C(F)F)c3ccccc3n2)cc1 (stereo not drawn)	1.7	88.7*	13.7	-67.7	0.7
Nc1ncnc2c1ncn2[C@@H]1O[C@H](CNCc2ccccc2OCC(=O)N2CCCCC2)[C@@H](O)[C@H]1O	-4.1	x	1.6	x	-1.3
CCOC(=O)c1ccc(N2C(=O)c3n[nH]c(C)c3C2c2ccc(OC)cc2)cc1 (stereo not drawn)	29.5	-10.7	1.8	24.0	-0.2
CC1=NNC(=O)/C1=C\c1cn(-c2ccccc2)nc1-c1ccccc1	x	69.7	109.1*	23.5	3.8
COc1cc2c(cc1NC(=O)Nc1cccc(C)c1)oc1ccccc12	-9.8	19.7	9.3	-23.0	-0.8
Cn1c(C(=O)OCC(=O)NCc2ccc(F)cc2)cc2occc21	23.6	45.1	2.3	-1.5	-0.5

High-throughput results from PubChem.
